Experimental data as given in article PMC7862700, “An all-to-all approach to the identification of sequence-specific readers for epigenetic DNA modifications on cytosine”.

Columns and labels:
Assay in all cases: DAPPL (digital affinity profiling via proximity ligation, sequencing); 10 mM Tris-HCl pH 7.5, 50 mM NaCl, 1 mM DTT, 4% glycerol, room temperature, 30 min; GST-TFs on glutathione beads, 16-mer random dsDNA library, 0.1% formaldehyde crosslink after washing; high values mean tight binding
Details in all cases: protein: recombinant; tags: N-terminal GST; dsDNA, one strand shown
[1] = biological target: T1, ERF (Homo sapiens, UniProt P50548 1-548)
T1 sequence: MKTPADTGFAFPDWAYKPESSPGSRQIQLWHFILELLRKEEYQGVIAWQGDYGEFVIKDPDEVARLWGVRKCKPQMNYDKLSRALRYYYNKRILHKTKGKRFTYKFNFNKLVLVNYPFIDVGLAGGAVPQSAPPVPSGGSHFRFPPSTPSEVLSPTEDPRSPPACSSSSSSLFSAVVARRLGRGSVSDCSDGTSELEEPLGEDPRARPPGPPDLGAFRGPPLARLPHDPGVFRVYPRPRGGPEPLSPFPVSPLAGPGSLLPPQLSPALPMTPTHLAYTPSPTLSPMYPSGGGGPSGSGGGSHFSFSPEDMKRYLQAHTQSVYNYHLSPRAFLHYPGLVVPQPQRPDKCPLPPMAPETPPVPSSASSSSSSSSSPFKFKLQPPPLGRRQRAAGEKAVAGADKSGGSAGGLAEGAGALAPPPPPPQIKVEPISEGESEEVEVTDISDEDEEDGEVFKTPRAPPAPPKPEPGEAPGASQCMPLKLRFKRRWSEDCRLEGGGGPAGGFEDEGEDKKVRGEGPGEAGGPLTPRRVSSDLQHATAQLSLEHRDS
Outline: (§1)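 Yeast served to express human transcription factors as GST fusions, which were then captured on glutathione beads and labelled with DNA barcodes. Pooled with a tag-only sample, they were incubated with 200 nmole of a 16-mer random double-stranded DNA library for 30 min at room temperature in Tris/NaCl/DTT/glycerol buffer, washed, crosslinked with 0.1% formaldehyde, ligated by proximity, amplified by PCR and sequenced. Dividing each hexamer's read frequency for a factor by its frequency for the tag-only sample gives the binding signal.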

[2] = biological target: T2, ETV3L (Homo sapiens, UniProt Q6ZN32 1-361)
T2 sequence: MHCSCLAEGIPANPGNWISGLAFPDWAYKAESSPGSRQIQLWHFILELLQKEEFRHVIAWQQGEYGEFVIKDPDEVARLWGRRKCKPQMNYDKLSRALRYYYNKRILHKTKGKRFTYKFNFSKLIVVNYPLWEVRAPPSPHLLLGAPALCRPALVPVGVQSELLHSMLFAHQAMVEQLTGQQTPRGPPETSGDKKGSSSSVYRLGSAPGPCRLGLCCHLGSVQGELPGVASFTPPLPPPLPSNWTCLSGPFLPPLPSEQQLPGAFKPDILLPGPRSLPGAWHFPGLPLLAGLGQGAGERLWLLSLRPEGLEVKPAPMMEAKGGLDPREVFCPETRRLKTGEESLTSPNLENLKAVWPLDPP
Outline: as §1

[3] = biological target: T3, ETS2 (Homo sapiens, UniProt P15036 1-469)
T3 sequence: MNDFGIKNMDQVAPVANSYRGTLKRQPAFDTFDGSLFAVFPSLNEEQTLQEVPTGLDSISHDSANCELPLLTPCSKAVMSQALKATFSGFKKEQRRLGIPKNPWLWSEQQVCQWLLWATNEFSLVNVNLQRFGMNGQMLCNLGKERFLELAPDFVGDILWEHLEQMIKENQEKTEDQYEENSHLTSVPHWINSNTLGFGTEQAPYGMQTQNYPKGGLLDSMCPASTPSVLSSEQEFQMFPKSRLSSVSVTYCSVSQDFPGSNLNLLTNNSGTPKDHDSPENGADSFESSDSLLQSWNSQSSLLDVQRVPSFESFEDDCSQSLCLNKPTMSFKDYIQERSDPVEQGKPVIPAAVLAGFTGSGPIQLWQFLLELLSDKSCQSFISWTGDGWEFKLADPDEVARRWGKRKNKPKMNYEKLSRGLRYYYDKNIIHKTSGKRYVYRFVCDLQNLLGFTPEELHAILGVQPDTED
Outline: as §1

[4] = biological target: T4, SPDEF (Homo sapiens, UniProt O95238 1-335)
T4 sequence: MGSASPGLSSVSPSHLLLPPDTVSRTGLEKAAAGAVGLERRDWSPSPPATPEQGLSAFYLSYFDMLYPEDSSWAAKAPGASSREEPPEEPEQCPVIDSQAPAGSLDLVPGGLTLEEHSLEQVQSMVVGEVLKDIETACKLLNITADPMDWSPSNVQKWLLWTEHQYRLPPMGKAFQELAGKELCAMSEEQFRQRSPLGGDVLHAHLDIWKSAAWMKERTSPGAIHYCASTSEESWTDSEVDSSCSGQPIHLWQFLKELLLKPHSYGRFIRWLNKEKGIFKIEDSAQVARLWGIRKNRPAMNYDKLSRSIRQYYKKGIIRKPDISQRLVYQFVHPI
Outline: as §1

[5] = biological target: T5, ETV7 (Homo sapiens, UniProt Q9Y603 1-341)
T5 sequence: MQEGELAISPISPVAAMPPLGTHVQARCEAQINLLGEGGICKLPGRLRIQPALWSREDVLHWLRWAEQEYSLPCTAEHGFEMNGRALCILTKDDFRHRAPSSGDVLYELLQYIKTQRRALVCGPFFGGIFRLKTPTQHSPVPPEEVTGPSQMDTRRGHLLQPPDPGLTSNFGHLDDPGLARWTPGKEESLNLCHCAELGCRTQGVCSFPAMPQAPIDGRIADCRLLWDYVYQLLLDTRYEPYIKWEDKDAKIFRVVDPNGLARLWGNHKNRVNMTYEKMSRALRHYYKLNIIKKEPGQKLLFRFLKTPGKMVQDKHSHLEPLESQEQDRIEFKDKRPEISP
Outline: as §1

[6] = biological target: T6, ELF5 (Homo sapiens, UniProt Q9UKW6-2 1-255)
T6 sequence: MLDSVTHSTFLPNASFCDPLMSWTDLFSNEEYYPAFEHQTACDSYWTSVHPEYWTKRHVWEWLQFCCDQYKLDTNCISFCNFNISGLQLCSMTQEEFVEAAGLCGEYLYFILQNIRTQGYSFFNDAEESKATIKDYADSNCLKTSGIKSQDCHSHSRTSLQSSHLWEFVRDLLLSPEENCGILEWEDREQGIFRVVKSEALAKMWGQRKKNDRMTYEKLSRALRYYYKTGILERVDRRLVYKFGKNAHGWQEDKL
Outline: as §1

[7] = biological target: T7, ETV3 (Homo sapiens, UniProt P41162-2 1-143)
T7 sequence: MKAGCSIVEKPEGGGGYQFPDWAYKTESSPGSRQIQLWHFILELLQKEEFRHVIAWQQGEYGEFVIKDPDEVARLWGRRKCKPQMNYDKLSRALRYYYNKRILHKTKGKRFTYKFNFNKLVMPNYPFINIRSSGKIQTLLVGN
Outline: as §1

[8] = biological target: ETV6 (Homo sapiens, UniProt P41212 1-452)
Sequence of ETV6 (P41212 whole entry): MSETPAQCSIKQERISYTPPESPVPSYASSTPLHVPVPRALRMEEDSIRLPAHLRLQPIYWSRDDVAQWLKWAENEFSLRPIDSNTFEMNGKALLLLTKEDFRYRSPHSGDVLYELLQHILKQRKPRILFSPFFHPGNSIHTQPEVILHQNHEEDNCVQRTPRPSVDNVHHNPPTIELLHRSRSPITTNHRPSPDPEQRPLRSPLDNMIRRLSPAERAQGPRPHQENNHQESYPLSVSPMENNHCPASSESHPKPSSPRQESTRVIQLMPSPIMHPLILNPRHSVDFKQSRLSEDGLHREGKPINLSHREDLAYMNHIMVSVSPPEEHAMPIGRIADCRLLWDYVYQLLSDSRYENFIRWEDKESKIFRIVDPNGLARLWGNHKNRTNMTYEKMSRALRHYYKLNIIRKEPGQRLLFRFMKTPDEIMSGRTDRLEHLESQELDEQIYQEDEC
Outline: as §1

Sequence	binding signal [1]	binding signal [2]	binding signal [3]	binding signal [4]	binding signal [5]	binding signal [6]	binding signal [7]	binding signal [8]
ACCCAT	1.31 fold enrichment (6-mer frequency, TF over GST control)	1.34 fold enrichment (6-mer frequency, TF over GST control)	1.37 fold enrichment (6-mer frequency, TF over GST control)	1.21 fold enrichment (6-mer frequency, TF over GST control)	1.37 fold enrichment (6-mer frequency, TF over GST control)	1.24 fold enrichment (6-mer frequency, TF over GST control)	1.25 fold enrichment (6-mer frequency, TF over GST control)	1.24 fold enrichment (6-mer frequency, TF over GST control)
CTACTC	1.48 fold enrichment (6-mer frequency, TF over GST control)	1.45 fold enrichment (6-mer frequency, TF over GST control)	1.34 fold enrichment (6-mer frequency, TF over GST control)	1.29 fold enrichment (6-mer frequency, TF over GST control)	1.13 fold enrichment (6-mer frequency, TF over GST control)	1.29 fold enrichment (6-mer frequency, TF over GST control)	1.25 fold enrichment (6-mer frequency, TF over GST control)	1.3 fold enrichment (6-mer frequency, TF over GST control)
CTATAT	1.48 fold enrichment (6-mer frequency, TF over GST control)	1.4 fold enrichment (6-mer frequency, TF over GST control)	1.54 fold enrichment (6-mer frequency, TF over GST control)	1.51 fold enrichment (6-mer frequency, TF over GST control)	1.41 fold enrichment (6-mer frequency, TF over GST control)	1.4 fold enrichment (6-mer frequency, TF over GST control)	1.5 fold enrichment (6-mer frequency, TF over GST control)	1.43 fold enrichment (6-mer frequency, TF over GST control)
CATCTC	1.25 fold enrichment (6-mer frequency, TF over GST control)	1.32 fold enrichment (6-mer frequency, TF over GST control)	1.36 fold enrichment (6-mer frequency, TF over GST control)	1.24 fold enrichment (6-mer frequency, TF over GST control)	1.15 fold enrichment (6-mer frequency, TF over GST control)	1.22 fold enrichment (6-mer frequency, TF over GST control)	1.29 fold enrichment (6-mer frequency, TF over GST control)	1.26 fold enrichment (6-mer frequency, TF over GST control)
AAGTCC	1.08 fold enrichment (6-mer frequency, TF over GST control)	1.21 fold enrichment (6-mer frequency, TF over GST control)	1.27 fold enrichment (6-mer frequency, TF over GST control)	1.4 fold enrichment (6-mer frequency, TF over GST control)	1.23 fold enrichment (6-mer frequency, TF over GST control)	1.34 fold enrichment (6-mer frequency, TF over GST control)	1.37 fold enrichment (6-mer frequency, TF over GST control)	1.2 fold enrichment (6-mer frequency, TF over GST control)
ATGAAC	1.26 fold enrichment (6-mer frequency, TF over GST control)	1.28 fold enrichment (6-mer frequency, TF over GST control)	1.29 fold enrichment (6-mer frequency, TF over GST control)	1.18 fold enrichment (6-mer frequency, TF over GST control)	1.2 fold enrichment (6-mer frequency, TF over GST control)	1.29 fold enrichment (6-mer frequency, TF over GST control)	1.28 fold enrichment (6-mer frequency, TF over GST control)	1.24 fold enrichment (6-mer frequency, TF over GST control)
TCCATT	1.23 fold enrichment (6-mer frequency, TF over GST control)	1.22 fold enrichment (6-mer frequency, TF over GST control)	1.28 fold enrichment (6-mer frequency, TF over GST control)	1.2 fold enrichment (6-mer frequency, TF over GST control)	1.26 fold enrichment (6-mer frequency, TF over GST control)	1.2 fold enrichment (6-mer frequency, TF over GST control)	1.37 fold enrichment (6-mer frequency, TF over GST control)	1.29 fold enrichment (6-mer frequency, TF over GST control)
ACCTAA	1.17 fold enrichment (6-mer frequency, TF over GST control)	1.18 fold enrichment (6-mer frequency, TF over GST control)	1.17 fold enrichment (6-mer frequency, TF over GST control)	1.19 fold enrichment (6-mer frequency, TF over GST control)	1.18 fold enrichment (6-mer frequency, TF over GST control)	1.14 fold enrichment (6-mer frequency, TF over GST control)	1.03 fold enrichment (6-mer frequency, TF over GST control)	1.18 fold enrichment (6-mer frequency, TF over GST control)
ACCTGC	1.35 fold enrichment (6-mer frequency, TF over GST control)	1.42 fold enrichment (6-mer frequency, TF over GST control)	1.5 fold enrichment (6-mer frequency, TF over GST control)	1.4 fold enrichment (6-mer frequency, TF over GST control)	1.48 fold enrichment (6-mer frequency, TF over GST control)	1.39 fold enrichment (6-mer frequency, TF over GST control)	1.44 fold enrichment (6-mer frequency, TF over GST control)	1.66 fold enrichment (6-mer frequency, TF over GST control)
CAAGAT	1.06 fold enrichment (6-mer frequency, TF over GST control)	1.13 fold enrichment (6-mer frequency, TF over GST control)	1.06 fold enrichment (6-mer frequency, TF over GST control)	1.26 fold enrichment (6-mer frequency, TF over GST control)	1.02 fold enrichment (6-mer frequency, TF over GST control)	1.01 fold enrichment (6-mer frequency, TF over GST control)	1.08 fold enrichment (6-mer frequency, TF over GST control)	1.01 fold enrichment (6-mer frequency, TF over GST control)
CTCGAC	1.48 fold enrichment (6-mer frequency, TF over GST control)	1.37 fold enrichment (6-mer frequency, TF over GST control)	1.45 fold enrichment (6-mer frequency, TF over GST control)	1.42 fold enrichment (6-mer frequency, TF over GST control)	1.37 fold enrichment (6-mer frequency, TF over GST control)	1.38 fold enrichment (6-mer frequency, TF over GST control)	1.45 fold enrichment (6-mer frequency, TF over GST control)	1.63 fold enrichment (6-mer frequency, TF over GST control)
ATACAC	1.32 fold enrichment (6-mer frequency, TF over GST control)	1.18 fold enrichment (6-mer frequency, TF over GST control)	1.16 fold enrichment (6-mer frequency, TF over GST control)	1.28 fold enrichment (6-mer frequency, TF over GST control)	1.21 fold enrichment (6-mer frequency, TF over GST control)	1.15 fold enrichment (6-mer frequency, TF over GST control)	1.17 fold enrichment (6-mer frequency, TF over GST control)	1.12 fold enrichment (6-mer frequency, TF over GST control)
ATATTA	1.16 fold enrichment (6-mer frequency, TF over GST control)	1.17 fold enrichment (6-mer frequency, TF over GST control)	1.06 fold enrichment (6-mer frequency, TF over GST control)	1.11 fold enrichment (6-mer frequency, TF over GST control)	1.1 fold enrichment (6-mer frequency, TF over GST control)	1.09 fold enrichment (6-mer frequency, TF over GST control)	1.18 fold enrichment (6-mer frequency, TF over GST control)	1.13 fold enrichment (6-mer frequency, TF over GST control)
TATTCT	1.22 fold enrichment (6-mer frequency, TF over GST control)	1.35 fold enrichment (6-mer frequency, TF over GST control)	1.36 fold enrichment (6-mer frequency, TF over GST control)	1.34 fold enrichment (6-mer frequency, TF over GST control)	1.42 fold enrichment (6-mer frequency, TF over GST control)	1.32 fold enrichment (6-mer frequency, TF over GST control)	1.31 fold enrichment (6-mer frequency, TF over GST control)	1.4 fold enrichment (6-mer frequency, TF over GST control)
CACGTA	1.19 fold enrichment (6-mer frequency, TF over GST control)	1.17 fold enrichment (6-mer frequency, TF over GST control)	1.14 fold enrichment (6-mer frequency, TF over GST control)	1.15 fold enrichment (6-mer frequency, TF over GST control)	1.18 fold enrichment (6-mer frequency, TF over GST control)	1.15 fold enrichment (6-mer frequency, TF over GST control)	1.16 fold enrichment (6-mer frequency, TF over GST control)	1.11 fold enrichment (6-mer frequency, TF over GST control)
